Assay results reported in PubChem BioAssay (NCATS).
Results filed as inconclusive are left out. Where a call stands in place of a potency, no number is given. Values without a mark were called inactive. Active and inactive are the calls of the source. Calls come from the whole dose curve; as a rule, active = well fitted inhibition curve with a large enough effect; inconclusive = small, poorly fitted or top-dose-only effect; inactive = flat fitted curve, though single readings scatter.

What follows are compounds tested on Zika virus NS2B-NS3 protease (assay: Primary screen GU AMC qHTS for Zika virus inhibitors (AID 1347154; note: nearly all actives have a fitted effect of over 70% in size)). Conditions: Zika NS2B-NS3 unlinked protease, AMC fluorogenic substrate; series mostly up to 54.1 µM.
Summary of the method: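 Fluorogenic AMC-substrate cleavage by noncovalent NS2B-NS3 protease complex (25 nM, pH 8.0 Tris buffer with Tween 20) followed for 15 minutes at room temperature (~20% conversion). Percent inhibition from ex340/em450 signal change, fitted by 4-parameter Hill equation.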

Compound | Potency | activity change, negative = inhibition
CCC(=O)Nc1ccc(O)cc1 | inactive | 
NC(=O)N/N=C/c1ccc([N+](=O)[O-])o1 | inactive | 
CC(C)(C)NCC(O)COc1ccc(NC(=O)NC2CCCCC2)cc1 (centres undefined) | inactive | 
O=c1[nH]c(=O)c2[nH]c(=O)[nH]c2[nH]1 |  | -2.36% [at 6.83 µM]
CCCCCCCCCCCCOS(=O)(=O)O | inactive | 
OCC(CO)N[C@H]1C[C@](O)(CO)[C@@H](O)[C@H](O)[C@H]1O | inactive | 
CCCCOC(=O)c1ccc(O)cc1 | inactive | 
CCN(CC)C(C)CN1c2ccccc2Sc2ccccc21 (centres undefined) | inactive | 
NS(=O)(=O)c1cc2c(cc1Cl)NC(CSCc1ccccc1)=NS2(=O)=O | inactive | 
O=S(=O)(O)NC1CCCCC1 | inactive | 
C[C@H]1O[C@H](O[C@H]2[C@H](O)[C@@H](O)[C@@H](O[C@H]3[C@H](O)[C@@H](O)[C@H](O)O[C@@H]3CO)O[C@@H]2CO)[C@H](O)[C@@H](O)[C@@H]1N[C@H]1C=C(CO)[C@@H](O)[C@H](O)[C@H]1O | inactive | 
COc1cc(C(=O)N2CCOCC2)cc(OC)c1OC | inactive | 
CCCCC/C(C=O)=C\c1ccccc1 | inactive | 
O=Cc1ccccc1C=O | inactive | 
